Growth data for 26 molecules are collected here from PubChem BioAssay (NCI).

Holding throughout (assay): NCI-60 one-dose screen, 48 h (100 = growth as untreated, 0 = no growth, -100 = all killed)
Experiment [1] deals with DU-145 prostate. To be noted: 10 µM unless noted.
For experiment [2], the system named is K-562 leukemia. To be noted: 10 µM unless noted.
Experiment [3] relates to MALME-3M melanoma. To be noted: 10 µM unless noted.
The subject of experiment [4] is MDA-MB-231 breast. As to conditions: 10 µM unless noted.
Experiment [5] concerns RXF 393 renal. To be noted: 10 µM unless noted.
Experiment [6] relates to SF-268 CNS. To be noted: 10 µM unless noted.
Experiment [7] deals with SF-295 CNS. As to conditions: 10 µM unless noted.
Experiment [8] concerns SF-539 CNS. As to conditions: 10 µM unless noted.
In experiment [9] the test system is UACC-257 melanoma. As to conditions: 10 µM.
For experiment [10], the system named is M14 melanoma. As to conditions: 10 µM unless noted.

Compounds without any hit were thinned out: in the full panel of roughly 83,000, 20% have a hit.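 Cell lines were cultured in 96-well plates, exposed to a single compound concentration, and assessed for percent growth 48 hours later.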 Values without a mark were called inactive. Activity calls are given as the source filed them. How the source made its calls: active means growth percent below 10; inactive means the rest.

As to `Cc1nn(-c2ccc(Br)cc2)c2nc(CCl)[nH]c(=O)c12`, the growth in experiment [1] was 110%; in [2] it was 75.6%; in experiment [3], 106%; in experiment [4], 94.1%; in [5], 119%; in experiment [6] it was 99.4%. The growth in [7] was 100%; in experiment [8], 77%; in experiment [9], 101%; in experiment [10] it was 101%.

Consider `CN(c1ccc(Cl)cc1)S(=O)(=O)c1ccc(-c2cnc(C3CC3)o2)cc1`, for which the growth was 15.9% in experiment [1]; 10.4% in experiment [2]; 77.8% in experiment [3]; 22.3% in experiment [4]; 46.5% in experiment [5]; 40.2% in experiment [6]. For the same molecule, the growth in experiment [7] was 18%; in experiment [8], 10.4%; in [9], 66.1%; in experiment [10], 24.9%.

As to `COc1cc(/C=C/C(=O)c2ccc(N3CCN(C)CC3)cc2)ccc1F`, the growth in [1] is 88.3%; in experiment [2], 7.19% (active); in [3], 103%; in [4] it was 103%; in experiment [5], 98.2%; in experiment [6] it was 97.8%. Further, the growth in [7] is 92.5%; in [8], 65.6%; in experiment [9], 89.8%; in experiment [10] it was 73.6%.

Turning to `C#C[C@]1(O)CC[C@H]2[C@@H]3CC=C4c5sc(Nc6cccc(C)n6)nc5CC[C@]4(C)[C@H]3CC[C@@]21C`, the growth in experiment [1] was 43.6%; in experiment [2] it was -10.9% (active); in experiment [3] it was 5.14% (active); in experiment [4] it was 31.9%; in experiment [5], -60.4% (active); in [6] it was -7.63% (active). The growth in experiment [7] was -70.4% (active); in experiment [8], -48.8% (active); in experiment [9] it was -34.9% (active); in [10], -29.8% (active).

Consider `COc1ccccc1/C=C/C(=O)c1nnn(-c2ccc(C(=O)O)cc2)c1C`, for which the growth in [1] was 80.4%; in [2], 73.7%; in [3], 86.8%; in experiment [4], 98.7%; in experiment [5], 86.6%; in experiment [6], 87.5%. The growth in [7] was 100%; in experiment [8], 91.4%; in experiment [9] it was 81.5%; in experiment [10], 77.8%.

Turning to `N/C(=N\c1nc2ccc([N+](=O)[O-])cc2s1)C(Cl)(Cl)Cl`, the growth is 1.66% (active) in experiment [1]; 81.2% in [2]; 77.4% in experiment [3]; 63.1% in [4]; 44.3% in experiment [5]; 71.3% in [6]. Also, the growth is 19.6% in experiment [7], 63.5% in experiment [8], 85.1% in experiment [9] and 85.5% in experiment [10].

Take `COc1cc(-c2nc(SCc3ccc(C)cc3)[nH]c(=O)c2C#N)ccc1OCc1ccccc1`: the growth is 106% in experiment [1]; 87.9% in experiment [2]; 94.5% in experiment [3]; 104% in experiment [4]; 108% in experiment [5]; 97.6% in [6]. Also, the growth in experiment [7] is 106%; in experiment [8], 101%; in experiment [9], 96.9%; in experiment [10] it was 105%.

Take `CC(=O)Oc1ccc(CCN2C(=O)CSC2=S)cc1`: the growth was 11% in experiment [1]; 57.2% in [2]; 83.2% in [3]; 64.4% in experiment [4]; 69.8% in experiment [5]; 92.1% in experiment [6]. The growth was 103% in experiment [7], 85.2% in experiment [8], 95.9% in [9] and 85.7% in experiment [10].

As for `O=C(CN1C(=O)S/C(=C\c2ccccc2)C1=O)Nc1ccc(C(=O)/C=C/c2cc3ccccc3nc2Cl)cc1`, the growth in experiment [1] was 91.4%; in experiment [2], 51.2%; in experiment [3] it was 91.1%; in experiment [4], 90.2%; in [5] it was 109%; in experiment [6] it was 81.8%. Besides, the growth in experiment [7] was 81%; in [8], 90.8%; in experiment [9] it was 71.3%; in experiment [10] it was 78.8%.

Take `NS(=O)(=O)Oc1ccc2nc(Nc3ccc(F)c(F)c3)ccc2c1`: the growth is 92.9% in experiment [1]; 67.6% in [2]; 102% in experiment [3]; 94.3% in [4]; 96.7% in experiment [5]; 88.1% in experiment [6]. The growth is 82.8% in experiment [7], 89.9% in [8], 104% in experiment [9] and 87.9% in [10].

Turning to `CCN1C/C(=N\S(=O)(=O)c2ccccc2)N(CC)C1=S`, the growth in experiment [1] is 117%; in [2], 98.8%; in experiment [3], 100%; in experiment [4] it was 104%; in experiment [5] it was 117%; in experiment [6], 104%. Besides, the growth in [7] is 103%; in experiment [8], 102%; in [9] it was 97.6%; in experiment [10], 99%.

Regarding `O=C(NNc1nc2cc(F)c(F)cc2n2cccc12)c1ccncn1`, the growth was 22.2% in [1]; 16.1% in experiment [2]; 34.4% in experiment [3]; 36.4% in experiment [4]; 30.4% in experiment [5]; 18.7% in experiment [6]. For the same molecule, the growth in experiment [7] is 15.9%; in experiment [8] it was 6.94% (active); in experiment [9], 15.7%; in experiment [10], 12.9%.

Regarding `CC(C)(C)CC(C)(C)n1nnnc1C(Nc1ccccc1)c1cc2cccc3ccc4cccc1c4c32` (stereo not given), the growth is 96.9% in [1]; 72.6% in experiment [2]; 87.4% in experiment [3]; 75.1% in experiment [4]; 79.5% in experiment [5]; 82.4% in experiment [6]. In addition, the growth in experiment [7] was 86.5%; in experiment [8], 95.7%; in experiment [9] it was 95.5%; in [10] it was 90.2%.

With `CNC(=O)c1cc(Oc2ccc3nc(NC(=O)c4ccc(CN5CCN(C)CC5)c(C(F)(F)F)c4)sc3c2)ccn1`, the growth in [1] was 79.3%; in experiment [2] it was 11.7%; in [3] it was -5.19% (active); in experiment [4] it was 77.5%; in experiment [5], 46.7%; in experiment [6] it was 74.6%. Also, the growth in experiment [7] was 36%; in experiment [8] it was 25%; in experiment [9], 20.4%; in [10] it was 0.73% (active).

Turning to `c1ccc(-c2n(Cc3ccc4ccccc4c3)c3c4ccccc4c4ccccc4c3[n+]2Cc2ccc3ccccc3c2)cc1`, the growth in [1] was -94.4% (active); in experiment [2], -45% (active); in [3] it was -81.4% (active); in [4], -79% (active); in experiment [5], -83.2% (active); in experiment [6], -63.6% (active). In addition, the growth was -87.1% (active) in experiment [7], -81.8% (active) in experiment [8], -38.2% (active) in [9] and -64.6% (active) in experiment [10].

On to `C=CCn1c(SCC(=O)Nc2ccc(OC)cc2)nnc1-c1ccc(Cl)cc1`, for which the growth is 99.5% in experiment [1]; 89.6% in [2]; 89.9% in experiment [3]; 85.3% in experiment [4]; 86.6% in experiment [5]; 90.6% in experiment [6]. The growth in experiment [7] is 98.1%; in [8] it was 94.8%; in experiment [9] it was 97.1%; in [10] it was 96.3%.

With `O=C(Cn1cc(CN2C(=O)c3ccc([N+](=O)[O-])cc3C2=O)nn1)Nc1ccccc1Br`, the growth in experiment [1] was 113%; in [2] it was 98.5%; in experiment [3] it was 99.5%; in [4] it was 103%; in [5], 119%; in experiment [6] it was 106%. The growth is 108% in experiment [7], 107% in experiment [8], 106% in experiment [9] and 101% in experiment [10].

Regarding `O=C(/C=C1\C=CN(CCCCO)c2ccccc21)n1ccc2ccccc21`, the growth in [1] is 107%; in experiment [2], 109%; in [3], 99.2%; in [4], 98.5%; in experiment [5], 113%; in experiment [6], 107%. Moreover, the growth was 103% in experiment [7], 98.6% in [8], 105% in experiment [9] and 94.6% in experiment [10].

For the molecule `CC1COc2c(N3CCN(C)CC3)c(F)cc3c(=O)c(C(=O)N/N=C/c4cc[nH]c4)cn1c23` (stereo not given), the growth is 42% in [1]; -27.8% (active) in experiment [2]; -3.02% (active) in experiment [3]; 44.4% in [4]; 16% in [5]; 59.1% in experiment [6]. The growth in experiment [7] is 70.3%; in [8] it was 38.5%; in [9], -74.5% (active); in experiment [10], -79.8% (active).

Take `O=S(=O)(Nc1ccc2c(c1)OC(F)(F)O2)c1ccc(-c2cnc(C3CC3)o2)cc1`: the growth was 68.6% in experiment [1]; 9.69% (active) in experiment [2]; 50.2% in [3]; 48.1% in experiment [4]; 49.5% in experiment [5]; 60.6% in experiment [6]. For the same molecule, the growth in experiment [7] was 22.6%; in experiment [8], 37.8%; in experiment [9], 58.9%; in [10], 25.4%.

As to `CNC(=O)c1c(NC(=O)c2ccc(F)cc2F)sc2c1CCC(=O)C2`, the growth in experiment [1] was 66.4%; in [2], 12.7%; in experiment [3], -9.54% (active); in experiment [4], -16.6% (active); in [5], -28.9% (active); in [6] it was 20.3%. For the same molecule, the growth in experiment [7] is -3.76% (active); in experiment [8], -28.6% (active); in [9] it was -2.26% (active); in experiment [10], 19.3%.

With `CCOC(=O)C1=C(C)N=C2Sc3ccccc3N2C1c1ccccc1` (stereo not given), the growth in experiment [1] was 98.2%; in experiment [2] it was 72.8%; in experiment [3], 102%; in [4], 83.2%; in experiment [5], 109%; in experiment [6], 101%. Further, the growth in experiment [7] was 98.3%; in experiment [8], 90.3%; in experiment [9], 92.6%; in experiment [10], 89.5%.

For `CN1CCN(c2ccc3c(c2)nc(NNC(=O)c2ccncn2)c2cccn23)CC1`, the growth was 27.5% in [1]; 25.6% in experiment [2]; 43.9% in experiment [3]; 36.9% in [4]; 66.5% in experiment [5]; 26.6% in experiment [6]. The growth is 0.713% (active) in [7], 24.2% in [8], 42.8% in [9] and 9.89% (active) in experiment [10].

Regarding `N#Cc1c(-c2cccs2)cc(-c2cnccn2)nc1SCC(=O)NNC(=S)Nc1ccc(F)cc1`, the growth was 109% in experiment [1]; 92.2% in [2]; 127% in experiment [3]; 94.5% in experiment [4]; 141% in experiment [5]; 106% in experiment [6]. Also, the growth in experiment [7] was 106%; in experiment [8], 98.1%; in experiment [9], 112%; in experiment [10], 104%.

Turning to `CCOC(=O)c1c(NCC(=O)Nc2cccc([N+](=O)[O-])c2)sc2c1CCCC2`, the growth in experiment [1] was -15.2% (active); in experiment [2], 3.3% (active); in experiment [3], -63.9% (active); in experiment [4], -44% (active); in experiment [5], -84.6% (active); in experiment [6], -42.2% (active). Besides, the growth was -90.2% (active) in [7], -55.6% (active) in experiment [8], -27% (active) in experiment [9] and -85.2% (active) in experiment [10].

On to `C#C[C@]1(O)CC[C@H]2[C@@H]3CC=C4c5sc(-c6cccc(F)c6)nc5CC[C@]4(C)[C@H]3CC[C@@]21C`, for which the growth in experiment [1] is 99.2%; in experiment [2], 19%; in [3] it was 95.4%; in experiment [4] it was 93.2%; in experiment [5], 20.7%; in [6] it was 85.8%. The growth in experiment [7] was 61.9%; in [8], 67.3%; in [9] it was 90%; in experiment [10], 82%.
